High-throughput results: PubChem BioAssay, National Center for Advancing Translational Sciences (NCATS)
ELG1 genotox: inducers of genotoxicity in HEK293T ELG1-luciferase cells. Potency, µM (highest dose often 46 µM), for the others: top-dose activity change, positive = activation, most hits filed as activators. AID 504466. hit rate 1.3% among 330,000. HEK293T ELG1-luciferase reporter, luminescence, 16 h; also: % of control where 0% means no effect; nearly all actives have a fitted effect of over 60% in size
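Quantitative HTS format in 1536-well plates. HEK293T ELG1-luciferase reporter cells receive test compound and are incubated 16 hr at 37 °C, 5% CO2; ONE-Glo added, 30 min room temperature, then luminescence read.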
FLuc counter: firefly luciferase modulation, counter-screen for miR-21 project. P08659. purified FLuc, Km substrates, luminescence inhibition. Potency, µM (series often up to 57.5 µM), without a hit: at the top dose activity change, negative = inhibition, most hits filed as inhibitors. hit rate 6.9% among 360,000. AID 588342;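 also: plate controls were vehicle for no effect and reference inhibitor for full effect; nearly all actives have a fitted effect of over 55% in size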
Target sequence (P08659 whole entry, looked up): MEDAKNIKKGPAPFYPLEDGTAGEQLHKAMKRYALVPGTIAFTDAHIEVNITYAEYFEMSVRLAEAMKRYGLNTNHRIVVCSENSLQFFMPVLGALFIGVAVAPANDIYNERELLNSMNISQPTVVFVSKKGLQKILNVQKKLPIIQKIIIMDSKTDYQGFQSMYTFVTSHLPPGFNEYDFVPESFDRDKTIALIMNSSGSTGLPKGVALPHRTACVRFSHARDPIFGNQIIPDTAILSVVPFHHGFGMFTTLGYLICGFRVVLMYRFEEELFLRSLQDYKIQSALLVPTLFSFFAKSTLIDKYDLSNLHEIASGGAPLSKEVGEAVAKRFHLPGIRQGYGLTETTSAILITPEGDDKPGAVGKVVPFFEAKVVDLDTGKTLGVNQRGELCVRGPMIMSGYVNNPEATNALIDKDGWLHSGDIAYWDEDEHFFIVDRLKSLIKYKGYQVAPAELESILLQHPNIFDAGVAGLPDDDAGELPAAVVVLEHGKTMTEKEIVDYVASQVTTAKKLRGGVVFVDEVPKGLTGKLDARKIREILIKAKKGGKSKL
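Purified P. pyralis luciferase (10nM final) with 10uM D-luciferin and 10uM ATP (Km levels) in 50mM Tris acetate pH 7.5, 10mM Mg acetate, 0.01% Tween-20, 0.05% BSA; qHTS 6-point titration, ~60 µM downward; luminescence read.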
p53 reactivator: restores transcriptional activity of mutant p53; Potency, µM (series often up to 92.2 µM), for inactives: at the top dose activity change, positive = activation, most hits filed as activators; H1299 p53-A138V BP100-luciferase reporter, luminescence, 24 h; hit rate 0.063% among 320,000; AID 504706; also: % of control where 0% means no effect; nearly all actives have a fitted effect of over 45% in size
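H1299 (p53-null), stable ts p53-A138V + BP100-Luc; 1000 cells/well, Opti-MEM/10% FBS; cpd 4 pt, 1:5; 24 h, 37 deg C, 5% CO2; detection reagent 10 min RT; luminescence.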
NPC1 promoter act: NPC1 promoter activation; Potency, µM (series often up to 9.22 µM), for inactives: at the top dose activation, most hits filed as activators; AID 485313; hit rate 2.4% among 320,000; Huh7 NPC1 promoter luciferase reporter, 24 h; also: % of control where 0% means no effect; nearly all actives have a fitted effect of over 60% in size
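Luminescence read-out of NPC1 promoter-driven luciferase in stably transfected Huh7 cells; compounds delivered in DMSO and left 24 h at 37C, 5% CO2, qHTS titration format.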
Rab9 promoter act: Rab9 promoter activation. Potency, µM (doses to about 9.22 µM), inactives show at the highest dose activation, negative = inhibition, actives largely listed as activators. hit rate 2.8% among 320,000. Huh7 Rab9 promoter-luciferase reporter, luminescence, 24 h; also: % of control where 0% means no effect; nearly all actives have a fitted effect of over 60% in size
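Promoter activation is measured as luciferase luminescence in Huh7 cells stably transfected with a Rab9 promoter–luciferase construct, following 24 h compound exposure at 37 °C and 10 min reagent incubation at ambient temperature.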
SMN2 splice enh: increases expression of the SMN2 splice variant. HEK293 SMN2-luciferase splicing reporter, luminescence, 30-36 h. Potency, µM (series often up to 46.1 µM), without a hit: at the highest dose activity change, positive = activation, usual class: activators. hit rate 2.8% among 210,000. AID 1458; also: % of control where 0% means no effect; nearly all actives have a fitted effect of over 55% in size
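HEK293 cells carry an SMN2 minigene-luciferase reporter in which exon 7 inclusion puts luciferase in frame. Cells were seeded at 2000 cells/well, attached for 10-12 hours, then exposed to compounds for 30-36 hours at 37C before ONE-Glo luminescence.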
The depositor's hits bear a star; ? = inconclusive; . = not tested or not shown; [ ] = dose if it differs, or a comment. A selection: hits, their analogues and other compounds. The true share with any hit is near 7.4%. Calls follow the shape of the dose curve; as a rule, active = well fitted curve in the direction sought with a large enough effect; inconclusive = small, poorly fitted or top-dose-only effect, or another doubt; inactive = no such curve, though single readings can be large; an effect the other way counts as inactive or inconclusive. Potency is read from the fitted curve at half-maximal effect.

SMILES | ELG1 genotox | FLuc counter | p53 reactivator | NPC1 promoter act | Rab9 promoter act | SMN2 splice enh
Cc1ccc2c(c1)c1cccc3c1n2CCN3CCC(N)=O | 5µM* | 6µM* | ? | 3.2µM* | 3.2µM* | 20µM*
CCC(C)(C)NC(=S)Nc1ccc(-c2nc3ccc(C)cc3s2)cc1 | 9.2µM* | 2.7µM* | ? | 4.5µM* | 2.8µM* | 28%[1.84 µM]
O=C(O)c1cccc(NC(=O)C2C3C=CC(C3)C2C(=O)OCC(F)(F)C(F)F)c1 (stereo not given) | 6% | 17µM* | 13% | -2% | 5% | -7%
CN(C)c1cccc(C(=O)NNC(=S)NC2CCCC2)c1 | 2% | ? | 1% | 21% | 28% | 22%
O=C(Nc1cccnc1)c1cc2c(ccc3ccccc32)o1 | . | 0.95µM* | . | . | . | 11µM*
CCC(C)NC(=O)c1cc(-c2ccc(OC)cc2)on1 (stereo not given) | ? | 6µM* | ? | 2.8µM* | 3.2µM* | 10µM*
CNCc1cn2cc(Cl)ccc2n1 | 2% | 0% | -13% | 0% | -2% | 1%
COc1cc(/C=N/NC(=O)c2ccncc2)ccc1OC(=O)c1ccccc1Cl | -3% | ? | -5% | -6% | -12% | -1%
O=C(N/N=C/C=C/c1ccc2c(c1)OCO2)c1ccc([N+](=O)[O-])cc1 | 1% | -10% | 0% | -1% | -3% | 9%
Cc1ccc(C(=O)Nc2ccccc2C(=O)O)cc1NC(=O)COc1c(C)cccc1C | -3% | 13µM* | -3% | -3% | -5% | 13%
COc1ccc(/C=N/NC(=O)c2sccc2OCc2ccc(F)cc2)cc1OC | 0% | 13µM* | -1% | -8% | -1% | -11%
NCc1ccc(-c2nc3ccccc3o2)cc1 | ? | ? | 25% | ? | 22% | ?
COc1cc(/C=C/C(=O)Nc2ccc3nc4n(c(=O)c3c2)CCCC4)cc(OC)c1OC | -6% | -9% | -4% | -11% | -7% | .
Cc1cc(NC(=O)NCc2ccccc2)c(=O)n(Cc2ccccc2F)c1 | 14% | 5.4µM* | . | 11% | 20% | .
COCc1cc(C)nc(N/N=C/c2ccc(-c3ccc(C(=O)O)c(Cl)c3)o2)c1C#N | -1% | -1% | 8% | -1% | 1% | 1%
CCC1=C2CC[C@H]3C(=O)N(C)C(=O)[C@H]3[C@H]2[C@@]2(Cc3ccccc3)C(=NCCc3c[nH]c4ccccc34)OC(=O)N2C1=O | . | . | . | . | . | -21%
COc1ccc(C(=O)/C=C\N2CCOCC2)cc1 | ? | 24µM* | 14% | 14% | 15% | .
Fc1cccc(Cl)c1Cc1noc(/C=C/c2ccccc2)n1 | 15% | 13µM* | ? | ? | ? | .
COc1cccc(N2C(=O)C(CC(=O)Nc3cccc(F)c3)N(C3CCCC3)C2=O)c1 (stereo not given) | . | -5% | . | . | . | .
COc1ccc(-n2ncc(C(=O)Nc3cccc(C(F)(F)F)c3)c2C2CCN(C(=O)OC(C)(C)C)CC2)cc1 | . | 0% | . | . | . | .
CC(=O)Nc1cccc(C(=O)/C=C/c2ccc(Br)cc2)c1 | -20% | ? | -22% | -2% | -5% | 16%
Fc1ccccc1CSc1nc2ncccc2[nH]1 | 10µM* | 15µM* | ? | ? | ? | 22µM*
Cc1ccc(/C=N/Nc2ncnc3nc[nH]c23)cc1 | ? | 9.5µM* | 15% | 2.8µM* | 1.6µM* | .
O=[N+]([O-])c1cccc2ccc(/C=C/c3ccc(F)cc3)nc12 | 25% | 8.5µM* | ? | 20% | 1% | ?
O=C(CS(=O)(=O)Cc1ccccc1)NCCc1ccc(F)cc1 | 4% | -2% | -3% | 1% | -5% | .
SMILES | ELG1 genotox | FLuc counter | p53 reactivator | NPC1 promoter act | Rab9 promoter act | SMN2 splice enh
CCCCNC(=S)Nc1ccc(-c2nc3ccc(C)cc3s2)cc1 | 4.6µM* | 1.7µM* | ? | 3.5µM* | 2.8µM* | 3.5µM*
COC(=O)c1ccc(OCC(=O)NCCC2=CCCCC2)c(OC)c1 | -4% | . | -9% | . | . | .
Cc1ccccc1Nc1c(-c2cccc(O)c2)nc2ccc(Br)cn12 | . | 1% | . | . | . | -1%
Oc1ccc(Nc2nc(-c3cccnc3)cs2)cc1 | ? | 9.5µM* | ? | 21% | 1% | .
C=CCn1c(SCC(=O)NCCOC)nnc1-c1cc2c(s1)CCC(CC)C2 (stereo not given) | -1% | 9.5µM* | -12% | -4% | -7% | 11%
COC(=O)Cn1cc(/C=C/c2cc[n+](C)cc2)c2ccccc21 | -3% | 4% | . | -3% | -7% | .
CCCN1CCN(CCCNC(=O)C2CCCN(c3nc4ccc(OCC)cc4s3)C2)CC1 (stereo not given) | 1% | 2% | 17% | -2% | -12% | 10%
COc1ccc(-c2nsc3c(N4CCCC4)ncnc23)cc1 | . | 0.13µM* | ? | 4µM* | 0.11µM* | ?
Cc1nnc(N/N=C/c2ccc(-c3ccccc3F)o2)n1N | ? | 21µM* | -1% | 28% | ? | .
Cc1cc(-c2n[nH]c(=S)n2/N=C/C=C/c2ccccc2)n[nH]1 | 1% | -19% | 1% | -6% | -2% | -10%
O=C(N/N=C/C(Br)=C/c1ccccc1)c1cnccn1 | ? | 6µM* | ? | 19% | 3.5µM* | .
Cc1ccc2nc(SCC(=O)N3CCCC3)nc(=O)n2c1 | 3% | 2% | 8% | -2% | -6% | .
O=C(c1cc(C(F)(F)F)cc(C(F)(F)F)c1)N1CCC2(CC1)CN(c1ccccn1)C2 | . | . | . | . | . | -71%
Nc1nnc(/C=C/c2ccccc2Cl)s1 | ? | 6.7µM* | 10% | ? | 3.5µM* | .
COc1ccc2cc(-c3csc(-c4cccnc4)n3)ccc2c1 | 13µM* | 2.1µM* | 16% | 3.2µM* | ? | 13µM*
Cc1ccc(-c2cc3nc(C)cc(C)n3n2)cc1 | 5.2µM* | 2.7µM* | ? | 3.5µM* | 1.8µM* | 13µM*
CCSc1nnc(-c2ccccc2SC)o1 | -6% | ? | 12% | -1% | 2% | 6%
Cc1ccc(N=C2CCCN2Cc2ccccc2)c(C#N)c1 | -1% | 24µM* | 7% | 3% | 13% | -3%
CCCC(=O)c1ccc(N2CCCCC2)c(F)c1 | ? | 13µM* | -1% | ? | ? | -7%
COC(=O)c1c(NC(=O)c2cc(=O)c3cc(C)cc(C)c3o2)sc2c1CCC2 | . | -2% | . | . | . | -6%
Cc1cc(C(=O)Cn2nc(C(=O)O)c3ccccc3c2=O)c(C)n1CC(F)(F)F | 16% | 3µM* | 5% | 18% | ? | 5%
COc1cc(/C=N/Nc2cccc3cccnc23)cc(OC)c1O | 6% | 2.7µM* | 16% | -2% | ? | ?
O=C(Nc1ccc(C(=O)c2ccc(C(=O)O)c(C(=O)O)c2)cc1)c1ccccc1 | -9% | 11µM* | ? | 2% | 15% | .
O=C(Nc1cnn(Cc2ccc(Cl)cc2Cl)c1)c1noc2c1CCc1ccccc1-2 | . | -7% | . | . | . | -9%
